# From PubChem BioAssay
# Calls of active or inactive are those of the source. Unless noted, the rule behind the calls is not given here.
# How the values were obtained:
# [1] = test system: Wnt5a (protein binding on small-molecule microarray); experiment: Wnt5a binders on small-molecule microarray, primary screen, biophysical, 635/667 nm fluorescence (AID 1142); conditions: 635 nm fluorescence, higher = more signal;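 note: fluorescence read at 667 nm with signal to noise per printed feature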
# [2] = cell viability in Huh7 cells, primary screen, cytotoxicity control for HCV replication inhibitor project, CellTiter-Glo luminescence, basal, 48 h (AID 1143); conditions: Huh7 HCV replicon, higher = more signal, called active from +8 up or from −8 down;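 note: Huh7 hepatoma cells carrying a hepatitis C replication reporter with no stimulus; test concentration not given here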
# [3] = P. aeruginosa biofilm formation inhibitors, primary screen, PAO1 strain, BacTiter-Glo luminescence, LB-PBS (AID 1144); conditions: 12 h, higher = more signal
# [4] = CREB reporter modulators without forskolin, primary screen, cell-based, PC12, CRE-LacZ reporter, unstimulated (AID 1145); conditions: no forskolin, luminescence, 4.5 h, higher = more signal, called active from +8 up or from −8 down
# [5] = CREB reporter modulators under forskolin, primary screen, cell-based, PC12, CRE-LacZ reporter, forskolin-stimulated (AID 1146); conditions: luminescence, 4.5 h, higher = more signal, called active from +8 up or from −8 down;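 note: PC12 cells with 6xCRE LacZ reporter stimulated by forskolin 10 µM; beta-galactosidase reporter signal reflecting CREB driven transcription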
# [6] = target: Streptavidin (Streptomyces avidinii) (UniProt P22629); experiment: streptavidin binders on small-molecule microarray, primary screen, artefact control for SMM compound annotation, biophysical, 635/667 nm fluorescence (AID 1147); conditions: streptavidin binding, higher = more signal;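 note: signal reflects streptavidin binding to arrayed compounds as a control protein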
# [7] = small-molecule binders of probe aInhba, primary screen, biochemical, small-molecule microarray, 635/667 nm fluorescence (AID 1148); conditions: higher = more signal;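 note: score merges 667nm spot fluorescence with signal-to-noise for antibody binding to printed compounds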
# Torsin-1A (Homo sapiens) [8] = target: Torsin-1A (Homo sapiens) (UniProt O14656); experiment: torsin A binders from cell lysate, primary screen, small-molecule microarray, wild-type, 635/667 nm (AID 1149); conditions: COS7 hTOR1A-WT lysate, 635 nm fluorescence, higher = more signal
# Torsin-1A (Homo sapiens) [9] = target: Torsin-1A (Homo sapiens) (UniProt O14656); experiment: small-molecule binders of mutant TOR1A in lysate, primary screen, cell lysate, small-molecule microarray, COS7 lysate, 635/667 nm fluorescence (AID 1150); conditions: COS7 hTOR1A mutant lysate, 635 nm fluorescence, higher = more signal;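 note: score pools 667 nm emission and signal to noise measuring lysate protein binding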
# [10] = test system: Sonic hedgehog protein (Shh); experiment: small-molecule binders of Shh protein, primary screen, biochemical, small-molecule microarray, 635/667 nm fluorescence (AID 1151); conditions: small-molecule microarray binding, 635 nm fluorescence; higher = more signal;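 note: Shh protein binding to compounds spotted on small-molecule microarray slides; score combines spot fluorescence intensity with signal-to-noise across triplicate slides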
# [11] = E. coli DRC41 culture turbidity changes, primary screen, E. coli filamentation inducer project, strain DRC41, OD650, 48 h (AID 1152);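 note: E. coli MC1000 strain DRC41 lacking acrAB efflux pump and sulA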; conditions: E. coli DRC41 (acrAB sulA), higher = more signal, called active from +8 up or from −8 down
# [12] = small-molecule binders of probe aLefty1, primary screen, biochemical, small-molecule microarray, 635/667 nm fluorescence (AID 1153); conditions: higher = more signal;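 note: score merges spot fluorescence with signal-to-noise ratio from the scanned slide images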
# [13] = PSAC antagonists in infected red cells, primary screen, cell-based, P. falciparum Indochina, OD700, 1 h (AID 1154); conditions: P. falciparum Indochina infected RBC osmotic lysis, higher = more signal, called active from +8 up or from −8 down
# [14] = PSAC antagonists in infected red cells, primary screen, cell-based, P. falciparum Indochina, OD700, 2 h (AID 1155);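 note: lysis reports solute entry through the parasite surface anion channel PSAC; channel blockers reduce lysis of infected cells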; conditions: P. falciparum Indochina infected erythrocytes, osmotic lysis OD700; higher = more signal, called active from +8 up or from −8 down
# [15] = osmotic lysis modulators in infected erythrocytes, primary screen, PSAC antagonist project, cell-based, P. falciparum Indochina, OD700, 3 h (AID 1156); conditions: higher = more signal, called active from +8 up or from −8 down
# [16] = PSAC antagonists in infected red cells, primary screen, cell-based, P. falciparum Indochina, OD700, 18 h (AID 1157); conditions: P. falciparum Indochina infected erythrocytes, osmotic lysis OD700, 18 h; higher = more signal, called active from +8 up or from −8 down
# [17] = modulators of S6 phosphorylation in cells, primary screen, cell-based, A549, cytoblot, luminescence, serum-stimulated (AID 1158); conditions: A549 phospho-S6 cytoblot, 5 h, higher = more signal;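 note: serum-stimulated A549 lung adenocarcinoma cells; signal is phosphorylated S6 detected by cytoblot immunostaining with HRP secondary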
# [18] = target: NADPH oxidase 2 (Homo sapiens) (UniProt P04839); experiment: NOX2-dependent H2O2 signal modulators, primary screen, NOX inhibitor project, cell-based, HEK293-NOX2, PMA-stimulated, Amplex Red fluorescence (AID 1159); conditions: 45 min, higher = more signal, called active from +8 up or from −8 down; note: test concentration not given here
# [19] = target: NADPH oxidase 4 (Homo sapiens) (UniProt Q9NPH5); experiment: NOX4-dependent H2O2 signal modulators, primary screen, NOX inhibitor project, cell-based, HEK293-NOX4, tetracycline-induced, Amplex Red fluorescence (AID 1160); conditions: 45 min, higher = more signal, called active from +8 up or from −8 down
# [20] = target: NADPH oxidase 5 (Homo sapiens) (UniProt Q96PH1); experiment: NOX5-dependent H2O2 signal modulators, primary screen, NOX inhibitor project, cell-based, HEK293-NOX5, Amplex Red fluorescence (AID 1161); conditions: HEK293-NOX5, ionomycin, 45 min, higher = more signal
# Sequence of NADPH oxidase 5 (Homo sapiens) (Q96PH1 whole entry, looked up): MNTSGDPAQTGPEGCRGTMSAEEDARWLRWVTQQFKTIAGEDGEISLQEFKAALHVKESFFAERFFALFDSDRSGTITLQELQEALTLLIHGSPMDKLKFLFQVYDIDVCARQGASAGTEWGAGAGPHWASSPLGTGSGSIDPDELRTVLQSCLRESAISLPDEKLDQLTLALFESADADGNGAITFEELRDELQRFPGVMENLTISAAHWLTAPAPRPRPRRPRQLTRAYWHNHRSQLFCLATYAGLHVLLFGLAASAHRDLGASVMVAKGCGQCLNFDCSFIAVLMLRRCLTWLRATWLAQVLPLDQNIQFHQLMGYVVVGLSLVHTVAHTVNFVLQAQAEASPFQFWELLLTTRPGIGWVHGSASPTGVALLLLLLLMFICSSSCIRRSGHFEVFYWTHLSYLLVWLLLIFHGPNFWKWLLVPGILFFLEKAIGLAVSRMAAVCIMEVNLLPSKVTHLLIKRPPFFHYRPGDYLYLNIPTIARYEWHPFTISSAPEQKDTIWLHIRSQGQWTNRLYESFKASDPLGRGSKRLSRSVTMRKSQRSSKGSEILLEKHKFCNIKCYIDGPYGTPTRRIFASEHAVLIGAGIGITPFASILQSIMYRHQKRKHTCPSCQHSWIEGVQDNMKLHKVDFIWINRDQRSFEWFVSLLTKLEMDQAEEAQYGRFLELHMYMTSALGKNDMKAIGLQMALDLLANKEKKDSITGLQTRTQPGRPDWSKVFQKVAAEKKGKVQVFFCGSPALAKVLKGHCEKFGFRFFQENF
# Sequence of Torsin-1A (Homo sapiens) (O14656 whole entry, looked up): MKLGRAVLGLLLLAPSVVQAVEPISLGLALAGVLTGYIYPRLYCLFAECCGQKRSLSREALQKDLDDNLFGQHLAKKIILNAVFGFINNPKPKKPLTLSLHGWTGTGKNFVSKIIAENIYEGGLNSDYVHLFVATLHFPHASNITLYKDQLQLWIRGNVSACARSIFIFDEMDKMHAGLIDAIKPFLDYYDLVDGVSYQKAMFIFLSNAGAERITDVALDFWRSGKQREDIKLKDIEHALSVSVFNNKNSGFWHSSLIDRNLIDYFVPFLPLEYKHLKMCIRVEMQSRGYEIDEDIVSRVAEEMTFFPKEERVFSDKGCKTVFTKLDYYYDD
# Sequence of Streptavidin (Streptomyces avidinii) (P22629 whole entry, looked up): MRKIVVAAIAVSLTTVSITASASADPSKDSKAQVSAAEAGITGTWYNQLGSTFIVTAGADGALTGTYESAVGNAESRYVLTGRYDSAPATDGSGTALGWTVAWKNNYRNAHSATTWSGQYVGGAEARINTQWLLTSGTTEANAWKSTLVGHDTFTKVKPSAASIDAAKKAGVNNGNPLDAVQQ
# Sequence of NADPH oxidase 2 (Homo sapiens) (P04839 whole entry, looked up): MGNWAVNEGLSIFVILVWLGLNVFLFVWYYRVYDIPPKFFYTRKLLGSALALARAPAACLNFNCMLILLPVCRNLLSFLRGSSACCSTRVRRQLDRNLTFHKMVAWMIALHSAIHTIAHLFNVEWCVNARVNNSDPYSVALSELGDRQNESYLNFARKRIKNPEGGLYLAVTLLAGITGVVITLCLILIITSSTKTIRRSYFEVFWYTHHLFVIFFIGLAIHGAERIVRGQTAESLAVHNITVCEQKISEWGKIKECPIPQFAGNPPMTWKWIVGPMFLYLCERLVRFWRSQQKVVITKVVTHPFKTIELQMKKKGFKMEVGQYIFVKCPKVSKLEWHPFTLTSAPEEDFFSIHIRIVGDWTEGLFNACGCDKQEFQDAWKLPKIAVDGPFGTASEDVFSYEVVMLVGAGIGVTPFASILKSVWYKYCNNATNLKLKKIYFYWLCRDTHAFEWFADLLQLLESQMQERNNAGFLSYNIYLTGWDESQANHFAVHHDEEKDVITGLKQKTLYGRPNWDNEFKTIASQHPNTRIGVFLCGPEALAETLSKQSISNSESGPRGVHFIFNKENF
# Sequence of NADPH oxidase 4 (Homo sapiens) (Q9NPH5 whole entry, looked up): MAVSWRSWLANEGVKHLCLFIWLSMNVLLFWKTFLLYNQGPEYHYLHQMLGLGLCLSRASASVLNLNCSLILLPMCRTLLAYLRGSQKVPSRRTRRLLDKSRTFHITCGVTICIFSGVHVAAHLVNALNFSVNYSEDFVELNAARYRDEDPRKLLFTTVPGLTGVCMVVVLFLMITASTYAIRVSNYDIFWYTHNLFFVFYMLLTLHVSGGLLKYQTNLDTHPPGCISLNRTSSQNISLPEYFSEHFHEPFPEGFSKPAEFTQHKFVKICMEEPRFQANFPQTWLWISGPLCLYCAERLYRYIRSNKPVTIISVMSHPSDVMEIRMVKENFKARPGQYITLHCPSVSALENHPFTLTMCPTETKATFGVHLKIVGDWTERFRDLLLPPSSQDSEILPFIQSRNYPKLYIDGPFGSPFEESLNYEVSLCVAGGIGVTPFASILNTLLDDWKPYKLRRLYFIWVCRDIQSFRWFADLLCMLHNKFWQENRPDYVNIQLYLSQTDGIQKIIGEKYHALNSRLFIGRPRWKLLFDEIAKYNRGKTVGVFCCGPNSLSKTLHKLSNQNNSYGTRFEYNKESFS
SMILES,composite z-score [1],z-score [2],z-score [3],z-score [4],z-score [5],composite z-score [6],composite z-score [7],composite z-score (Torsin-1A (Homo sapiens) [8]),composite z-score (Torsin-1A (Homo sapiens) [9]),composite z-score [10],z-score [11],composite z-score [12],z-score [13],z-score [14],z-score [15],z-score [16],z-score [17],z-score [18],z-score [19],z-score [20]
O=C(NCc1ccccc1)[C@]1(Cc2ccccc2)N=C(c2ccc(OCCCO)cc2)O[C@@H]1c1ccccc1,0.53,-4.62 (inactive),-0.621 (inactive),-0.0576 (inactive),-1.02 (inactive),0.621,0.0053,-0.0377,0.621,-0.468,-2.04 (inactive),-0.225,30.1 (active),22.5 (active),0.578 (inactive),2.53 (inactive),-0.397,0.158 (inactive),-0.503 (inactive),-0.855
CC(C)(C)N1CC=CC23O[C@@H]4C=CCCOC(=O)C4[C@H]2C(=O)N(CCCO)[C@@H]3C1=O (stereo not given in full),-0.213,-2.5 (inactive),-0.93 (inactive),0.451 (inactive),-0.178 (inactive),-1.33,-0.23,-0.253,-0.663,0.398,0.471 (inactive),-0.289,0.595 (inactive),-1.01 (inactive),0.79 (inactive),-1.49 (inactive),0.682,-2.85 (inactive),-2.02 (inactive),-0.648
COc1ccc(CCNC(=O)[C@@H]2c3ccccc3C(=O)N(Cc3ccccc3C(F)(F)F)[C@H]2c2ccc(CO)cc2)cc1,-0.189,-2.64 (inactive),-0.984 (inactive),-0.295 (inactive),-0.132 (inactive),-0.752,-0.168,-1.27,0.714,-0.25,0.163 (inactive),-0.144,3.68 (inactive),0.252 (inactive),1.73 (inactive),0.694 (inactive),-0.366,-0.536 (inactive),-2.38 (inactive),-3.69
COc1ccc([Si](C)(C)[C@H]2[C@H](CCn3cc(CCO)nn3)O[C@@]3(C(=O)N(Cc4cccc(N5C(=O)c6cccc7cccc5c67)c4)c4ccccc43)[C@@H]2C)cc1,0.16,-7.3 (inactive),-1.11 (inactive),11 (active),-1.3 (inactive),0.99,-0.018,1.33,1.22,1.37,0.652 (inactive),0.466,5.3 (inactive),2.43 (inactive),1.32 (inactive),1.36 (inactive),0.615,0.782 (inactive),1.74 (inactive),2.97
CC(C)NC(=O)[C@@]1(Cc2ccccc2I)c2ccccc2C(=O)N(Cc2ccccc2C(F)(F)F)[C@H]1c1ccc(CO)cc1,0.0851,-1.7 (inactive),0.358 (inactive),0.856 (inactive),-0.151 (inactive),-0.503,0.225,-0.158,0.644,0.66,0.267 (inactive),0.243,5.93 (inactive),1.82 (inactive),0.602 (inactive),1.19 (inactive),-0.171,1.12 (inactive),-0.213 (inactive),2.3
COCCCNC(=O)[C@@]1(Cc2ccccc2N=[N+]=[N-])N=C(c2ccc(OCCCO)cc2)O[C@H]1c1ccccc1CN=[N+]=[N-],0.972,-5.06 (inactive),-0.389 (inactive),1.84 (inactive),-1.75 (inactive),1.08,0.246,0.554,0.752,-0.265,0.871 (inactive),0.152,24.8 (active),8.62 (active),2.41 (inactive),0.74 (inactive),2.17,-2.73 (inactive),0.7 (inactive),-1.16
COc1ccccc1CN1C(=O)c2ccccc2[C@](Cc2ccccc2I)(C(=O)NCCN2CCOCC2)[C@@H]1c1ccc(CO)cc1,0.375,-4.52 (inactive),0.506 (inactive),0.648 (inactive),-0.746 (inactive),0.593,-0.101,0.301,0.504,1.48,0.117 (inactive),-0.181,9.62 (active),0.349 (inactive),-0.113 (inactive),-0.385 (inactive),1.39,-1.81 (inactive),0.454 (inactive),-0.824
COC(=O)[C@@]1(Cc2ccc(F)cc2)[C@H]2c3cc(C(=O)N(C)C)n(Cc4ccc(C)c(F)c4F)c3C[C@H]2CN1C(=O)c1ccccc1,0.152,-1.47 (inactive),0.563 (inactive),0.0041 (inactive),0.204 (inactive),0.993,0.651,0.123,0.432,-0.553,-0.165 (inactive),0.159,5.08 (inactive),1.21 (inactive),0.306 (inactive),0.813 (inactive),0.101,0.561 (inactive),-0.0461 (inactive),0.169
O=C(O)[C@]1(CCS(=O)(=O)c2ccccc2)N=C(c2ccc(OCCCO)cc2)O[C@@H]1c1ccccc1,0.235,0.495 (inactive),0.869 (inactive),0.19 (inactive),-0.534 (inactive),-0.0087,0.297,-0.0493,-0.301,-0.439,0.139 (inactive),0.528,11.3 (active),1.11 (inactive),0.327 (inactive),-0.169 (inactive),-0.515,-0.298 (inactive),0.578 (inactive),1.1
